PubChem BioAssay AID1346378 (National Center for Advancing Translational Sciences (NCATS), 2018)
The whole screen tested about 420,000 compounds, of which about 540 (0.13%) were called active. What follows is part of a selection rich in actives, with near analogues and random picks from the rest. A number with no mark means an inactive call. Cut-off read from the data, not from the text of the source: active = activity change below about -50%; inconclusive = mostly about -30% to -49%; inactive = weaker than that.

Target: Phosphatidylinositol 4-kinase type 2-alpha (Homo sapiens) (UniProt Q9BTU6)
Test: qHTS for small molecular inhibitors of PI4K2A;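 for activity change, negative = inhibition: -100% = wells without enzyme as full effect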
Details: purified PI4K2A, ADP-Glo luminescence, 1 h; at 76.9 µM, stronger effect = lower value
Procedure, shortened: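 Compounds are screened against recombinant PI4K2A using PI as substrate and ATP, the latter dispensed at 300 microM. Reactions run one hour at ambient temperature before ADP-Glo detection; full inhibition defined by wells lacking enzyme.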

Sequence of Phosphatidylinositol 4-kinase type 2-alpha (Homo sapiens) (Q9BTU6 whole entry, looked up): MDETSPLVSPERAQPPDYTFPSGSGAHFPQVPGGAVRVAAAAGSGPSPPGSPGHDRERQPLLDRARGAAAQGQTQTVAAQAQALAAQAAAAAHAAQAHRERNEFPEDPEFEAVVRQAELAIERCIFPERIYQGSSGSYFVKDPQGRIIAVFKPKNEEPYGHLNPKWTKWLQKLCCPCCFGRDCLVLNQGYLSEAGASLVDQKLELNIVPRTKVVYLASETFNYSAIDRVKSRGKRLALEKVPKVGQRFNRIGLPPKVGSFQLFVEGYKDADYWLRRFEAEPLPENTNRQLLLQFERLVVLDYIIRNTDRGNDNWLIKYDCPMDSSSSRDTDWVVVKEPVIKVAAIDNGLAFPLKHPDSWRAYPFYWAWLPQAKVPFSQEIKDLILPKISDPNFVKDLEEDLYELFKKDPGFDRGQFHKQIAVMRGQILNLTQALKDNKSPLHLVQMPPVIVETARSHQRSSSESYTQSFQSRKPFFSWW

Q: Which activity change, negative = inhibition does the source give for `C=CC(=O)Nc1ccc(Nc2ccnc(Nc3ccc(N4CCN(C)CC4)cc3)n2)cc1` here?
A: -9.48%

Q: How did the activity change, negative = inhibition turn out when `O=C(OCc1ccccc1)c1ccc(O)cc1` was run?
A: -0.636%

Q: How did the activity change, negative = inhibition turn out when `COc1ccc(Nc2ncc(C(=O)Nc3cc(C)ccc3OC)c3ccccc23)cc1` was run?
A: 2.21%

Q: How did the activity change, negative = inhibition turn out when `CCOc1ccccc1NC(=O)Cn1c(=O)n(-c2cccc(C)c2)c(=O)c2c1c1cc(OC)ccc1n2C` was run?
A: 5.68%

Q: How did the activity change, negative = inhibition turn out when `COc1ccccc1CNC(=O)CCn1c(=O)c2ccccc2n(CC(=O)Nc2ccc(Br)cc2F)c1=O` was run?
A: 2.55%

Q: With `CCOc1ccc(NC(=O)c2ccc(NC(=O)COC(=O)c3ccc(NC(=O)CC#N)cc3)cc2)cc1` as the compound, how does the activity change, negative = inhibition read?
A: -84.7% (active)

Q: For `Cc1nn2c(=O)cc(COC(=O)c3cccc(NC(=O)COc4ccccc4Cl)c3)nc2s1`, which activity change, negative = inhibition is on record?
A: 3.91%

Q: For `COc1cccc(/C=N/NC(=O)C(=O)N2CCCC2)c1`, which activity change, negative = inhibition is on record?
A: -2.13%

Q: `CCOc1ccc(NC(=O)Cn2c(C)ccc(C#N)c2=O)cc1` was tested. Which activity change, negative = inhibition did it give?
A: 1.57%

Q: `O=C(OCCN1CCOCC1)c1cccnc1Nc1cccc(C(F)(F)F)c1` was tested. Which activity change, negative = inhibition did it give?
A: 1.58%

Q: With `CCOc1ccc(C(NC(=O)c2cc(OC)c(OC)c(OC)c2)c2cc(Cl)c3cccnc3c2O)cc1` (stereo not given) as the compound, how does the activity change, negative = inhibition read?
A: -3.07%

Q: With `Cc1ccc2ncc(C(=O)Nc3ccc(OC(F)(F)F)cc3)c(=O)n2c1` as the compound, how does the activity change, negative = inhibition read?
A: -0.27%

Q: With `Cc1cc2oc(C(=O)N(Cc3ccc(Cl)cc3)Cc3ccco3)c(C)c2cc1Cl` as the compound, how does the activity change, negative = inhibition read?
A: -5.36%

Q: For `CC(C)C[C@H](NC(=O)[C@H](O)[C@H](N)Cc1ccccc1)C(=O)O`, which activity change, negative = inhibition is on record?
A: -0.0848%

Q: For `COc1ccc(CCNC(=O)CCCn2c(=O)c3ccccc3n(Cc3ccc(F)cc3Cl)c2=O)cc1OC`, which activity change, negative = inhibition is on record?
A: 1.26%

Q: Which activity change, negative = inhibition does the source give for `NCC[C@H](O)C(=O)N[C@@H]1C[C@H](N)[C@@H](O[C@H]2O[C@H](CN)[C@@H](O)[C@H](O)[C@@H]2O)[C@H](O)[C@@H]1O[C@H]1O[C@H](CO)[C@@H](O)[C@H](N)[C@@H]1O` here?
A: inactive

Q: How did the activity change, negative = inhibition turn out when `CO/N=C(/C(=O)N[C@@H]1C(=O)N2C(C(=O)O)=C(Cn3nnc(C)n3)CS[C@H]12)c1csc(N)n1` was run?
A: -10.8%

Q: Which activity change, negative = inhibition does the source give for `CCCCOCCOC(=O)c1cccnc1` here?
A: 0.377%

Q: For `O=C1COc2ccc(C(=O)COC(=O)c3ccccc3Cl)cc2N1`, which activity change, negative = inhibition is on record?
A: 1.21%

Q: How did the activity change, negative = inhibition turn out when `CCC(=O)Nc1cccc(-c2nc3cc(C)ccc3o2)c1` was run?
A: -9.07%

Q: Which activity change, negative = inhibition does the source give for `O=C(CSc1nnc(-c2ccccc2F)o1)Nc1cccc(C(F)(F)F)c1` here?
A: 2.53%

Q: How did the activity change, negative = inhibition turn out when `CCc1ccc(NC(=O)CCS(=O)(=O)c2cc3c(cc2Cl)NC(=O)CO3)cc1` was run?
A: 0.699%

Q: `CCOc1ccc(NC(=O)Cn2c(=O)n(CCCC(=O)NCc3ccc4c(c3)OCO4)c(=O)c3ccccc32)cc1` was tested. Which activity change, negative = inhibition did it give?
A: -1.29%

Q: `O=C(Cn1ccc(=O)[nH]c1=O)Nc1ccc(C(=O)O)c(O)c1` was tested. Which activity change, negative = inhibition did it give?
A: -9.18%

Q: For `CN(Cc1ccccc1)C(=O)c1cn(C)c2ccc(S(=O)(=O)N(C)C3CCCCC3)cc2c1=O`, which activity change, negative = inhibition is on record?
A: 2.24%

Q: For `COc1ccc(-c2onc(C)c2C)cc1S(=O)(=O)NCCc1ccccc1`, which activity change, negative = inhibition is on record?
A: 0.384%

Q: For `COc1cc(OC)c(OC)cc1/C=C/c1nc2cc3ccccc3cc2c(=O)n1-c1ccc(F)c(Cl)c1`, which activity change, negative = inhibition is on record?
A: 1.51%

Q: For `COc1cccc(C(=O)Nc2ccc(-c3cc(C(F)(F)F)nn3-c3ccccc3)cc2)c1`, which activity change, negative = inhibition is on record?
A: 4.36%

Q: `CCOC(=O)c1c(C)[nH]c(C)c1S(=O)(=O)N1CCC(C(=O)Nc2ccc(C)c(Cl)c2)CC1` was tested. Which activity change, negative = inhibition did it give?
A: 0.586%

Q: Which activity change, negative = inhibition does the source give for `Cc1ccc(CNC(=O)CSc2c(C)cnc3c2c(=O)n(C)c(=O)n3C)cc1` here?
A: -1.23%

Q: Which activity change, negative = inhibition does the source give for `CCOC(=O)c1cc2c(=O)n3ccccc3nc2n(Cc2ccco2)c1=NC(=O)c1ccc(F)cc1` here?
A: -8.37%

Q: How did the activity change, negative = inhibition turn out when `O=c1cc(-c2ccccc2)[nH]c2nc(Cl)ccc12` was run?
A: 3.68%

Q: `c1ccc(Cc2c(-c3ccco3)nc3c4ccccc4ccn23)cc1` was tested. Which activity change, negative = inhibition did it give?
A: -13.4%

Q: Which activity change, negative = inhibition does the source give for `Nc1[nH][nH]c(=O)c1N=Nc1ccc2c(c1)OCO2` here?
A: -6.7%

Q: How did the activity change, negative = inhibition turn out when `COC(=O)c1ccc(OC)c(Cn2c(=O)n(Cc3ccccc3)c(=O)c3c2c2cc(OC)ccc2n3C)c1` was run?
A: 4.84%

Q: `N#CCCN(C(=O)COC(=O)c1ccc2c(c1)OCCO2)c1ccccc1` was tested. Which activity change, negative = inhibition did it give?
A: 3.66%

Q: With `C=CC1(C)CC(=O)C2(O)C(C)(O1)C(OC(C)=O)C(O)C1C(C)(C)CCC(O)C12C` (stereo not given) as the compound, how does the activity change, negative = inhibition read?
A: -8.1%

Q: Which activity change, negative = inhibition does the source give for `CCOCCn1ccc2c(OCC(=O)NCc3ccc(C)cc3)cccc2c1=O` here?
A: -5.41%

Q: For `CN(C)c1cccc(C(=O)Nc2nc3ccc(S(=O)(=O)NC(C)(C)C)cc3s2)c1`, which activity change, negative = inhibition is on record?
A: 0.225%

Q: With `COc1ccc(-c2cc(=O)oc3cc(OCC(=O)N[C@@H](Cc4c[nH]c5ccccc45)C(=O)O)ccc23)cc1` as the compound, how does the activity change, negative = inhibition read?
A: -51.9% (active)

Q: How did the activity change, negative = inhibition turn out when `CCC(C(=O)Nc1cccc(-c2nc3cccnc3s2)c1C)c1ccccc1` (stereo not given) was run?
A: 6.98%

Q: How did the activity change, negative = inhibition turn out when `Cc1ccc2oc(=O)c3cnn(CC(=O)NCc4ccccc4Cl)c3c2c1` was run?
A: 2.09%

Q: For `Oc1ccc(Cn2cc[nH]c2=S)cc1`, which activity change, negative = inhibition is on record?
A: 2.19%

Q: How did the activity change, negative = inhibition turn out when `CCc1ccc(NC(=O)c2cc(S(=O)(=O)NC3CCCCCC3)ccc2F)cc1` was run?
A: 1.04%

Q: `COc1cccc(C(=O)Nc2ccc(N3CCCC3)cc2)c1` was tested. Which activity change, negative = inhibition did it give?
A: -68.3% (active)

Q: With `O=C(COc1cccc(F)c1)Oc1ccc(C(=O)c2ccccc2)cc1` as the compound, how does the activity change, negative = inhibition read?
A: -2.11%

Q: For `O=C(Nc1ccc(Br)cc1)c1ccc(Br)c(S(=O)(=O)NCc2ccccc2)c1`, which activity change, negative = inhibition is on record?
A: -0.252%

Q: How did the activity change, negative = inhibition turn out when `CC(C)(C)OC(=O)N1CCC(c2c(C(=O)Nc3ccc4c(c3)OCO4)cnn2-c2ccccc2)CC1` was run?
A: -3.37%

Q: With `O=C(CSc1cn(CC(=O)N2CCOCC2)c2ccccc12)Nc1ccccc1` as the compound, how does the activity change, negative = inhibition read?
A: -0.303%

Q: With `CCCn1ccc2c(OCC(=O)NCc3ccc(F)cc3)cccc2c1=O` as the compound, how does the activity change, negative = inhibition read?
A: 1.12%
